Screens from PubChem.
TRHR enhancer-1: allosteric enhancers of human TRH receptor. TRHR cells, fluo-8 calcium fluorescence, EC20 TRH enhancement. enhancement, % at 2 µM. actives 0.66% (n = 360,000); in the data active means enhancement above about 30%
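Enhancer read-out: after compound pinning and an initial kinetic agonist-mode read, an EC20 of TRH (10 nM final) was injected and fluo-8 calcium signal (Ex 480/Em 530) followed at 1 s/cycle for 100 cycles in TRHR-expressing cells.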
TRPML1 inh: inhibitors of human TRPML1 channel. Q9GZU1. actives 0.02% (n = 390,000). TRPML1-inducible cells, Ca2+ dye fluorescence, FDSS; active compounds read low; inhibition of EC80 agonist-evoked calcium signal. activity change, negative = inhibition, % (no concentration beside the values); in the data active means activity change below about -50%; inconclusive means between about -30% and that limit;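 further: stimulus is agonist 54-4 at its EC80 concentration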
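Tet-induced TRPML1-DL cells loaded with Ca8 no-wash calcium dye were read kinetically on FDSS. Compound addition was followed by EC80 agonist 54-4 (4 uM final); inhibition was read over 110 s.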
TRPML1 agonist: agonists of human TRPML1 channel | Q9GZU1 | TRPML1-expressing cells, Ca2+ dye fluorescence, FDSS | activation, % (test concentration not listed) | actives 0.12% (n = 410,000); in the data active means activation above about 50%; inconclusive means mostly about 30% to 49%
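TRPML1-DL cells, Tet-induced overnight (~16 h, 37 degrees C), loaded 45-90 min at room temperature with Ca8 no-wash calcium dye plus quencher. FDSS fluorescence: 10 s baseline, compound pin-transfer, 110 s agonist read, then EC80 54-4 (4uM final) and 110 s antagonist read.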
TRHR agonist-1: activates the human TRH receptor; TRHR cells, calcium flux fluo-8, FDSS agonist mode; actives 0.18% (n = 360,000); activation, % at 2 µM; AID 493084; P34981; in the data active means activation above about 30%
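Fluo-8-loaded TRHR cells; 10 s baseline, compound added, kinetic Ca2+ fluorescence read 1/s, agonist mode.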
TRPV1 potentiator: human TRPV1 potentiation. AID 540277. actives 0.02% (n = 320,000). TRPV1-expressing cells, Fluo-8 calcium influx, capsaicin EC20 potentiation. Q8NER1. potentiation, % at 8.33 µM; in the data active means potentiation above about 80%; inconclusive means between about 30% and that limit
Target sequence (Q8NER1 whole entry, looked up): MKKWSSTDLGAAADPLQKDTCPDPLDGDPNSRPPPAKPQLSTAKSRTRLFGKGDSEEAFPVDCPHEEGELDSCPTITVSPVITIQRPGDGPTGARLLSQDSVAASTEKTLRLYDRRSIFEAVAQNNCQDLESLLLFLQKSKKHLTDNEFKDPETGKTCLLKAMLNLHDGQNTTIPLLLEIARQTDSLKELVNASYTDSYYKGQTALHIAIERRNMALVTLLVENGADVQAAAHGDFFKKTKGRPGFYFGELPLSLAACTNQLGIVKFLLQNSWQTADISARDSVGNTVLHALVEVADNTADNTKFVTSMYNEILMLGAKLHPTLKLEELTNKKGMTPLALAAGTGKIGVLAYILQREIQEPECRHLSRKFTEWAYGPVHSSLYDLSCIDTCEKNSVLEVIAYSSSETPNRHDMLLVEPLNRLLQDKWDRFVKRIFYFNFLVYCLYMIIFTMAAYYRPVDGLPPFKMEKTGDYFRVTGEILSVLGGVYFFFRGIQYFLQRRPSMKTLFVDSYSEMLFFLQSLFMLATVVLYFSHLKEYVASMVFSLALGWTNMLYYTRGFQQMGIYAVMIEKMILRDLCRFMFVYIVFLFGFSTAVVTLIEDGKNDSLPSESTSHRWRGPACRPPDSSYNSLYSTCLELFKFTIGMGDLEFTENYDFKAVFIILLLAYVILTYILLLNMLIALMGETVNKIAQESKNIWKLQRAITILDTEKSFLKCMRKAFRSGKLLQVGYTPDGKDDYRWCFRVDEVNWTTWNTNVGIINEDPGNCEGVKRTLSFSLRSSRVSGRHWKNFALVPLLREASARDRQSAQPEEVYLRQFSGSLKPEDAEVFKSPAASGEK
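Cells expressing TRPV1 were dye-loaded with Fluo-8 and read kinetically: 10 s baseline, 3 min after compound (agonist portion), then 2 min after EC20 capsaicin (allosteric enhancer portion). Calcium-bound dye fluorescence at 480/520 nm.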
TRPV1 agonist: agonists of human vanilloid receptor 1 (TRPV1) | AID 540275 | Q8NER1 | actives 0.19% (n = 320,000) | TRPV1-expressing cells, Fluo-8 calcium influx, agonist mode | activation, % at 8.33 µM; in the data active means activation above about 80%; inconclusive means between about 30% and that limit
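Cells expressing TRPV1 were dye-loaded with Fluo-8 and read kinetically: 10 s baseline, 3 min after compound (agonist portion), then 2 min after EC20 capsaicin (allosteric enhancer portion). Calcium-bound dye fluorescence at 480/520 nm.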
TRHR enhancer-2: human TRH receptor allosteric enhancement confirmation. shares compounds with TRHR enhancer-1. TRH receptor cell assay, enhancer confirmation qHTS. activity change, negative = inhibition, % at 46.1 µM. 970 tested, under 10 active;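 further: compound effect scored on response to added TRH at EC20 of 10 nM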
TRHR agonist-2: confirmation of human TRH receptor agonists; shares compounds with TRHR enhancer-1; TRHR-expressing cells, agonist activation read-out; Potency, µM (series often up to 46.1 µM), actives largely listed as activators; actives 8% (n = 970); further: nearly all actives have a fitted effect of over 75% in size
A number is an active result; - = inactive; ? = inconclusive; . = no result shown. A selection: hits, their analogues and other compounds. The true share with any hit is near 0.99%. Unless noted, the call rests on the fitted dose curve; in most records, active means well fitted curve in the direction sought with a large enough effect; inconclusive means small, poorly fitted or top-dose-only effect, or another doubt; inactive means no such curve, though single readings can be large; an effect the other way counts as inactive or inconclusive.

SMILES	TRHR enhancer-1	TRPML1 inh	TRPML1 agonist	TRHR agonist-1	TRPV1 potentiator	TRPV1 agonist	TRHR enhancer-2	TRHR agonist-2
Cc1cccc(-n2c(C)nnc2SCC(=O)NC(C)c2ccco2)c1 (configuration not stated)	.	.	-	.	.	.	.	.
Clc1ccc(-c2csc3ncnc(Sc4nnnn4C4CC4)c23)cc1	.	.	-	.	.	.	.	.
COc1cccc(NC(=O)Cn2c(=O)n(CCc3ccccc3)c(=O)c3c4c(sc32)CN(C(C)=O)CC4)c1	-	-	-	-	.	.	.	.
O=C(Nc1nnc(SCc2ccc(F)cc2)s1)C1=COCCO1	42.7	-	-	-	-	-	-	-
CCc1ccc(-c2cc(C)no2)cc1S(=O)(=O)Nc1ccc(Cl)cc1	-	-	-	-	.	.	.	.
COC(=O)c1ccc(Cn2ncc3c4sc(C)cc4n(C)c3c2=O)cc1	-	.	.	-	.	.	.	.
O=C(/C=C/c1ccccc1)Nc1cccnc1Cl	-	-	-	-	-	84.2	.	.
N#Cc1nc(NC2CCCC2)c2ncn(-c3cc(F)cc(F)c3)c2n1	-	.	.	-	.	.	.	.
O=C(N/N=C/c1cccs1)c1c[nH]c2ccccc12	-	-	-	-	-	-	.	.
O=C(NCc1ccccc1)C(=O)NCC(c1cccs1)S(=O)(=O)c1cccs1 (configuration not stated)	-	-	-	-	.	.	.	.
COC(=O)c1cc(Br)c(=O)n(CCN2CCCC2)c1	-	-	-	-	-	-	.	.
COc1cc(C=C(C(C)=O)C(C)=O)ccc1O	-	-	-	-	-	-	.	.
CC(C)CC(OC(=O)CNC(=O)c1ccccc1)C(=O)Nc1cc(C(F)(F)F)ccc1Cl (configuration not stated)	-	.	.	-	.	.	.	.
CC1CCN(C(=O)Cn2c(=O)n(CCCC(=O)NCc3ccco3)c(=O)c3sccc32)CC1	-	-	-	-	-	-	.	.
COc1cc(/C=C(\C#N)C(=O)NCCc2ccccc2)cc(OC)c1O	-	-	?	56	-	-	-	21µM
Cc1ccc(C)c(S(=O)(=O)C(C#N)c2nc3ccccc3nc2N2CCCC2)c1 (configuration not stated)	-	-	-	-	-	-	-	?
NC(=O)c1c(NC(=O)CN2CCOCC2)sc2c1CCC2	66.4	-	-	-	-	-	-	-
Cc1ccc(OCCSc2nc3ccccc3n2CC(=O)N2CCCCC2)cc1C	-	-	-	-	.	.	.	.
O=[S+]([O-])(c1c(F)cccc1F)N1CCN([S+](=O)([O-])c2csc3ccccc23)CC1	-	.	.	-	.	.	.	.
COc1ccc(C(=O)N(Cc2cc(OC)c(OC)c(OC)c2)C2CCS(=O)(=O)C2)cc1Cl (configuration not stated)	-	-	-	-	.	.	.	.
Cc1cc(C)cc(OCC(O)CN2CCN(Cc3ccc4c(c3)OCO4)CC2)c1 (configuration not stated)	44	-	-	-	-	-	-	-
COc1ccc(OC)c(/C=C/c2nc3ccccc3[nH]c2=O)c1	-	-	-	-	-	-	-	18µM
CCOC(=O)c1ccc(NC(=O)c2c(NCc3cc(OC)ccc3OC)sc3c2CCC3)cc1	-	-	-	-	.	.	.	.
O=C(N/N=C/c1c(O)ccc2ccccc12)c1ccc(Br)o1	-	-	-	51	-	?	-	18µM
NC(=O)N/N=C/c1ccc(-c2ccc([N+](=O)[O-])cc2)o1	-	-	-	-	?	-	.	.
SMILES	TRHR enhancer-1	TRPML1 inh	TRPML1 agonist	TRHR agonist-1	TRPV1 potentiator	TRPV1 agonist	TRHR enhancer-2	TRHR agonist-2
C#CCn1cccc(C(=O)Nc2ccc(OC)cc2)c1=O	45	-	-	-	-	-	-	-
COc1ccc(C(=O)NC2CC2)cc1OC1CCN(C(C)CSC)CC1 (configuration not stated)	-	-	-	-	-	-	-	-
CCCC(=O)NCCc1nc2ccccc2n1CC(=O)c1ccccc1	-	-	-	-	-	-	.	.
Cc1nn(C)c(C(=O)NC(=S)Nc2ccccc2Br)c1Cl	-	-	-	75	-	-	-	13µM
COc1cccc(C(=O)Nc2ccncc2)c1OC	-	-	-	-	-	-	.	.
Cc1c2ccccc2nc2c(F)c(NCCO)c(F)c(F)c12	-	-	-	37	-	-	-	16µM
O=C(C1=C(O)C(=O)N(c2nccs2)C1c1ccccc1)c1cc2ccccc2o1 (configuration not stated)	-	-	92	57	-	?	?	4.6µM
C=C[C@H](CC(C)C)N(Cc1ccccc1)S(=O)(=O)N(Cc1ccccc1)[C@H](C=C)CC(C)C	.	.	-	.	.	.	.	.
CC1CCN(C(=O)c2ccc(NS(=O)(=O)c3ccccc3)cc2)CC1	44	-	-	-	-	-	-	-
CCc1ccc(C2c3c(-c4cc(C)ccc4O)n[nH]c3C(=O)N2CCO)cc1 (configuration not stated)	-	-	-	-	.	.	.	.
Cc1ccc2c(c1)ncc[n+]2CC(=O)c1ccc(F)cc1	.	.	-	.	.	.	.	.
COc1ccc(C(=O)NCC(=O)OCC(=O)c2cccc3ccccc23)cc1	.	.	-	.	.	.	.	.
CCN(CC)C(=O)c1sc2nc(-c3cccs3)cc(-c3ccc(Cl)cc3)c2c1N	-	-	-	-	-	-	-	18µM
CSC1=NSC2=NC(=O)/C(=C\c3cccs3)C(=N)N12	-	-	-	-	-	-	.	.
COc1ccc2nccc(/C=C/c3ccc(N(C)C)cc3)c2c1	.	.	-	.	.	.	.	.
CC(C)[C@H](NS(=O)(=O)c1cccc(C(F)(F)F)c1)C(=O)OCC(N)=O	39	-	-	-	-	-	.	.
CC1=C(C(=O)OCC(C)C)C(c2ccccc2Cl)NC(=O)N1C (configuration not stated)	-	-	-	-	-	-	.	.
CNc1cc[n+](C)c2ccccc12	.	.	-	.	.	.	.	.
Cc1ccc(-n2c(C)n[nH]c2=S)cc1C	45	-	-	-	-	-	-	-
COc1cc(OC)c(NC(=O)Cn2c(=O)c(C(F)(F)F)nc3ccccc32)cc1Cl	-	-	-	-	.	.	.	.
CC(C)(C)C(=O)CN1C(=O)NC(c2ccccc2)(c2ccccc2)C1=O	42	-	-	-	-	-	-	-
CC(C)CC(=O)N1C/C=C\C[C@@H](c2ccc(Cl)cc2)N(Cc2ccc(Cl)cc2)C(=O)[C@@H]1Cc1ccccc1	.	.	-	.	.	.	.	.
